# Where “and” joins values, the source holds several entries; their conditions need not be identical. Identical values can stand only once. Counter-ions that a name gives are not always drawn. In all, about 5,800 compounds went through this assay and about 620 (11%) showed activity. The full list was thinned out, with actives kept by preference. Values without a mark were called inactive.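 Rule for the calls: active = score above a cut-off or among the top three wells of a plate; in these data no inactive exceeds 0.85.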
# Tested on: primary human hepatic stellate cells (donor 1)
# Assay: scaled lipid accumulation score (0 = DMSO-like, 1 = nortriptyline-like); higher = stronger HSC inactivation (lipid re-accumulation), active = hit call of the paper
# Settings: 48 h
# [1] = library stock concentration: 1 mM
# [2] = library stock concentration: 3.33 mM
# [3] = library stock concentration: 10 mM
# [4] = library stock concentration: 80 uM
# [5] = library stock concentration: 400 uM
# [6] = library stock concentration: 2 mM
compound,measurement,setting,value
CCCCCCCCCCCCCCCCOC[C@H](COP(=O)([O-])OCC[N+](C)(C)C)SC(=O)CCCCCC [Heptanoyl thio-PC],scaled lipid accumulation score,[1],0.071
Cn1cc(C2=C(c3cn(CCCSC(=N)N)c4ccccc34)C(=O)NC2=O)c2ccccc21 [Ro 31-8220 Mesylate],scaled lipid accumulation score,[2],≤ -0.009
same,scaled lipid accumulation score,[3],0.514
Cn1cc(C2=C(c3cn(CCCN)c4ccccc34)C(=O)NC2=O)c2ccccc21 [Bisindolylmaleimide VIII (acetate)],scaled lipid accumulation score,[1],≤ 0
O=C1NC(=O)C(c2cn(CCCO)c3ncccc23)=C1c1cnccn1 [GSK-3b Inhibitor XI],scaled lipid accumulation score,[2],0.065
Cn1cc(C2=C(c3cn(CCCSC(=N)N)c4ccccc34)C(=O)NC2=O)c2ccccc21 [Ro 31-8220 mesylate],scaled lipid accumulation score,[3],≤ -0.001
Cn1cc(C2=C(c3ccc(Cl)cc3Cl)C(=O)NC2=O)c2ccccc21 [listing 1 of 5 here],scaled lipid accumulation score,[4],0.035
same,scaled lipid accumulation score,[5],≤ -0.009 and 0.379
same,scaled lipid accumulation score,[6],0.225
same,scaled lipid accumulation score,[2],0.555
same,scaled lipid accumulation score,[3],0.564
Cn1cc(C2=C(c3ccc(Cl)cc3Cl)C(=O)NC2=O)c2ccccc21 [listing 2 of 5 here],scaled lipid accumulation score,[3],1.22 (active)
Cn1cc(C2=C(c3ccc(Cl)cc3Cl)C(=O)NC2=O)c2ccccc21 [listing 3 of 5 here],scaled lipid accumulation score,[6],1.13 (active)
same,scaled lipid accumulation score,[3],1.17 (active)
Cn1cc(C2=C(c3ccc(Cl)cc3Cl)C(=O)NC2=O)c2ccccc21 [listing 4 of 5 here],scaled lipid accumulation score,[3],1.37 (active)
Cn1cc(C2=C(c3c4n(c5ccccc35)CCC(CN)C4)C(=O)NC2=O)c2ccccc21 (centres undefined) [Bisindoylmaleimide X HCl salt (Ro 31-8425) (0.4 mM)],scaled lipid accumulation score,[5],0.132
Cn1cc(C2=C(c3c4n(c5ccccc35)CCC(CN)C4)C(=O)NC2=O)c2ccccc21 (centres undefined) [Bisindoylmaleimide X HCl salt (Ro 31-8425) (2 mM)],scaled lipid accumulation score,[6],≤ 0
Cn1cc(/C=C2\C(=O)Nc3cccnc32)c2ccccc21,scaled lipid accumulation score,[5],≤ -0.005
same,scaled lipid accumulation score,[6],0.002
same,scaled lipid accumulation score,[3],≤ -0.001 and ≤ -0.005
Cn1cc(C2=C(c3ccc(Cl)cc3Cl)C(=O)NC2=O)c2ccccc21 [listing 5 of 5 here],scaled lipid accumulation score,[3],1.03 (active)
Cn1cc(C2=C(c3c4n(c5ccccc35)CCC(CN)C4)C(=O)NC2=O)c2ccccc21 (centres undefined) [Bisindoylmaleimide X  HCl salt (Ro 31-8425) (10 mM)],scaled lipid accumulation score,[3],≤ -0.005
CCCCn1c2ccc(O)cc2c2c3c(c(-c4ccccc4Cl)cc21)C(=O)NC3=O [Wee1 Inhibitor II],scaled lipid accumulation score,[2],≤ 0
"NCCCn1cc(C2=C(c3c[nH]c4ccccc34)C(=O)NC2=O)c2ccccc21 [Bisindolylmaleimide III, Hydrochloride]",scaled lipid accumulation score,[2],≤ 0
Cn1cc(C2=C(c3cn(CCCSC(=N)N)c4ccccc34)C(=O)NC2=O)c2ccccc21,scaled lipid accumulation score,[4],0.068
same,scaled lipid accumulation score,[5],0.267
same,scaled lipid accumulation score,[6],≤ 0
same,scaled lipid accumulation score,[2],≤ 0
same,scaled lipid accumulation score,[3],0.848
same,scaled lipid accumulation score,library stock concentration: 10.9 mM,0.832
Cn1cc(C2=C(c3cn(CCCSC(=N)N)c4ccccc34)C(=O)NC2=O)c2ccccc21 [Bisindolylmaleimide IX (mesylate)],scaled lipid accumulation score,[1],≤ 0
CCCCCCCCCCCCCCCC(=O)OCC [Palmitic Acid ethyl ester],scaled lipid accumulation score,[1],≤ 0
C[N+]1(C)C[C@H](O)C[C@H]1C(=O)[O-] [Betonicine],scaled lipid accumulation score,,≤ 0
CCCCC[C@H](O)/C=C/[C@H]1CCC(=O)[C@@H]1C/C=C\CCCC(=O)O [11-deoxy Prostaglandin E2],scaled lipid accumulation score,[1],0.072
CC[C@H](CO)Nc1nc(NCc2ccccc2O)c2ncn(C(C)C)c2n1 [Olomoucine II],scaled lipid accumulation score,[2],0.299
NC1=N[C@@]2(c3cc(NC(=O)c4ccc(F)cn4)ccc3F)COC[C@H]2CS1,scaled lipid accumulation score,[2],0.012
same,scaled lipid accumulation score,[3],0.209
C[C@]12CCC(=O)C=C1CC[C@@H]1[C@@H]2[C@@H](O)C[C@@]2(C)[C@H]1CC[C@]2(O)C(=O)COP(=O)(O)O [Hydrocortisone phosphate triethylamine],scaled lipid accumulation score,library stock concentration: 3.1 mM,≤ -0.001
CCOc1nc2cccc(C(=O)O)c2n1Cc1ccc(-c2ccccc2-c2noc(=O)[nH]2)cc1 [Azilsartan],scaled lipid accumulation score,[2],≤ 0
same,scaled lipid accumulation score,[3],≤ 0
CCCCC[C@H](O)/C=C/[C@H]1C(=O)C[C@H](O)[C@@H]1C/C=C/CCCC(=O)O [5-trans Prostaglandin D2],scaled lipid accumulation score,[1],≤ 0
COC(=O)C1=C(C)NC(C)=C(C(=O)OCCCN2CCC(c3ccccc3)(c3ccccc3)CC2)[C@@H]1c1cccc([N+](=O)[O-])c1 [(R)-(-)-Niguldipine hydrochloride],scaled lipid accumulation score,[3],≤ -0.006
C=C1C(=O)O[C@H]2[C@H]1CC/C(C)=C/CC[C@@]1(C)O[C@@H]21 [Parthenolide],scaled lipid accumulation score,,0.539
same,scaled lipid accumulation score,[3],0.317 and 0.269
same,scaled lipid accumulation score,library stock concentration: 20.1 mM,0.417
C=C1C(=O)O[C@H]2[C@H]1CC/C(C)=C/CC[C@@]1(C)O[C@@H]21 [(-)-Parthenolide],scaled lipid accumulation score,[2],0.099
same,scaled lipid accumulation score,[3],0.534
C=C1C(=O)OC2CC1C(OC(C)=O)C/C(C)=C/CC/C(C)=C/CC[C@]2(C)O (some centres undefined) [Crassin acetate],scaled lipid accumulation score,[3],1.04 (active)
C=C1C(=O)O[C@@H]2/C=C(\C)CC/C=C(\C)CC[C@@H]12 [Costunolide],scaled lipid accumulation score,[2],≤ 0
same,scaled lipid accumulation score,[3],0.163 and ≤ -0.001
CCCCCCCC/C=C\CCCCCCCCOC[C@H](COP(=O)([O-])OCC[N+](C)(C)C)OC(C)=O,scaled lipid accumulation score,[1],≤ -0.018
CC(=O)NCC(=O)N[C@H](CCC(=O)O)C(=O)O [N-Acetylglycyl-D-glutamic acid],scaled lipid accumulation score,[3],≤ 0
CN(C)CCCN1c2ccccc2CCc2ccc(Cl)cc21 [Clomipramine hydrochloride],scaled lipid accumulation score,library stock concentration: 5.7 mM,0.836
CN(C)CCCN1c2ccccc2CCc2ccccc21.Cl [Imipramine hydrochloride],scaled lipid accumulation score,[3],1.1 (active)

# Reference: the supplement of paper PMC9135407
